Experimental data reported in PMC5700166.

What was measured:
Assay in all cases: protein-binding microarray (PBM); PBM: ~300 nM protein, 6 mM HEPES pH 7.8, 80 mM KCl, 0.5 mM EDTA, 0.5 mM EGTA, 6% glycerol, 35 ng/ul poly-dIdC, 1% milk, 1 h, room temperature; Ap Aiptasia and Nv Nematostella (sea anemones) / Co Capsaspora / Aq Amphimedon (sponge) / Dm Drosophila / Hu human; RHD is the Rel homology domain; high values mean tight binding
Settings in all cases: dsDNA, one strand shown
[1] = biological target: T1, GST-Ap-NF-kB RHD (Exaiptasia pallida (Aiptasia), UniProt A0A913YAJ5 2-422)
T1 sequence: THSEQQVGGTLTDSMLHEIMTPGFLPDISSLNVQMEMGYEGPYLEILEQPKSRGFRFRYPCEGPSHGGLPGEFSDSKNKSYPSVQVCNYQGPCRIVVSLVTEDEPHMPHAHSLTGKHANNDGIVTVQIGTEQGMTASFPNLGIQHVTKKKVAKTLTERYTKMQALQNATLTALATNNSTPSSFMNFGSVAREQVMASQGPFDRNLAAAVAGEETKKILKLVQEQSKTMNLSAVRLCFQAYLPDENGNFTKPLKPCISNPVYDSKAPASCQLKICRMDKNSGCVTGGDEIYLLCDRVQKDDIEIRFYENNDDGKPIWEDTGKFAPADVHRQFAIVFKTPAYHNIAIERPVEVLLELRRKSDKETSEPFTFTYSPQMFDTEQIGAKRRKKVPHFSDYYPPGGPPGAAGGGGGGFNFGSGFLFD

[2] = biological target: T2, GST-Nv-NF-kB (Cys allele) (Nematostella vectensis, UniProt E5G601 2-411)
T2 sequence: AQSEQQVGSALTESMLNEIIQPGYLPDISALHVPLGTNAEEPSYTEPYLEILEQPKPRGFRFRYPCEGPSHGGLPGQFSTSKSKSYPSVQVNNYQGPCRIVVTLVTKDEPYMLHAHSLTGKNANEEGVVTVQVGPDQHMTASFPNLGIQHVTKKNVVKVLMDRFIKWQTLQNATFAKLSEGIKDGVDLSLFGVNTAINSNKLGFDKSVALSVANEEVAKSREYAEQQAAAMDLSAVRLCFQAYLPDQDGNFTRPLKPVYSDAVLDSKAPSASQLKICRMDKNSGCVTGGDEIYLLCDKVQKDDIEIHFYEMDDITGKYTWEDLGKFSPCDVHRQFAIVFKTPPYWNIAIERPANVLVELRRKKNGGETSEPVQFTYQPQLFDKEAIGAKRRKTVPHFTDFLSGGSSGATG

[3] = biological target: T3, GST-Co-NF-kB (Capsaspora owczarzaki, UniProt F1ARL5 200-546)
T3 sequence: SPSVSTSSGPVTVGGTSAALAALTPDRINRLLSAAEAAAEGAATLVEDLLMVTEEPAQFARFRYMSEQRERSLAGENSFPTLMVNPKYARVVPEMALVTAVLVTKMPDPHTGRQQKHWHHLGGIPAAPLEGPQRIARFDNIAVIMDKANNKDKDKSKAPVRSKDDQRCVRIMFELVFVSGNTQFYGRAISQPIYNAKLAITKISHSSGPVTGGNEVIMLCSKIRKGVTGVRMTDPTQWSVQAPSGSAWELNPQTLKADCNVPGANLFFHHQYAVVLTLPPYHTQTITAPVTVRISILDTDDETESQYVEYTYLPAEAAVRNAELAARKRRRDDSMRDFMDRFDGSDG

[4] = biological target: T4, GST-Dm-Relish (Drosophila melanogaster, UniProt Q94527 99-473)
T4 sequence: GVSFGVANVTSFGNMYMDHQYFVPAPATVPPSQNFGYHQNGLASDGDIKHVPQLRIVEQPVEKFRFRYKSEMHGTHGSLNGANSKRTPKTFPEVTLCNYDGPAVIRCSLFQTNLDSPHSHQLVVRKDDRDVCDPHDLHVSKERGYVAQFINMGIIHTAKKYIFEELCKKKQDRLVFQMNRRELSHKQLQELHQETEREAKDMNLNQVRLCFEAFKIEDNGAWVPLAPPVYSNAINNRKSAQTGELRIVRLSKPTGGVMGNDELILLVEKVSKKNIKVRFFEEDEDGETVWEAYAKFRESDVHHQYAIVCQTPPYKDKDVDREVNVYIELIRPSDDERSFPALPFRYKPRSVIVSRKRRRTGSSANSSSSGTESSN

[5] = biological target: T5, GST-Aq-NF-kB (Amphimedon queenslandica, UniProt A9Y5G7 2-389)
T5 sequence: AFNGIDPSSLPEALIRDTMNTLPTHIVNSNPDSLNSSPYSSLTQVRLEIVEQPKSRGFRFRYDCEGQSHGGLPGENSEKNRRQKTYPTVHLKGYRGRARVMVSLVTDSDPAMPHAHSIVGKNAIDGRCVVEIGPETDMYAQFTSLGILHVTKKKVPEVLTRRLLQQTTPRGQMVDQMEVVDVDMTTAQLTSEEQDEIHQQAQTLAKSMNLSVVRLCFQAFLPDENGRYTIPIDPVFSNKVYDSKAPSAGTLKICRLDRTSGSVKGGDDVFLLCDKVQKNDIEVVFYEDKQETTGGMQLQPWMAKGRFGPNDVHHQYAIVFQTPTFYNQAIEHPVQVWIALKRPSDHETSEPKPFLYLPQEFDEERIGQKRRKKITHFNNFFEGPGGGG

| Sequence | binding signal [1] [z-score] | binding signal [2] [z-score] | binding signal [3] [z-score] | binding signal [4] [z-score] | binding signal [5] [z-score] |
| --- | --- | --- | --- | --- | --- |
| CCGATTAACATCAACATCCCCCCTGATGTTAATCGGGTCTTGATTCGCTTGACGCTGCTG | 5.64 | 5.25 | 5.48 | 5.72 | 5.23 |
| CCGATTAACATCAAAACAATCCCTGATGTTAATCGGGTCTTGATTCGCTTGACGCTGCTG | 2.49 | 3.19 | 1.41 | 2.25 | 4.66 |
| CCGATTAACATCAAACAACCCCCTGATGTTAATCGGGTCTTGATTCGCTTGACGCTGCTG | 5.66 | 4.5 | 2.66 | 5.24 | 5.17 |
| CCGATTAACATCAATGGGAATTCTGATGTTAATCGGGTCTTGATTCGCTTGACGCTGCTG | 2.8 | 4.72 | 2.98 | 4.26 | 3.51 |
| CCGATTAACATCAGGAACCCCCATGATGTTAATCGGGTCTTGATTCGCTTGACGCTGCTG | 7.5 | 5 | 2.67 | 9.25 | 5.35 |
| CCGATTAACATCAACCACCCCCCTGATGTTAATCGGGTCTTGATTCGCTTGACGCTGCTG | 3.74 | 2.31 | 4.22 | 4.6 | 3.9 |
| CCGATTAACATCACCCAACCCCCTGATGTTAATCGGGTCTTGATTCGCTTGACGCTGCTG | 4.6 | 2.94 | 2.21 | 4.3 | 3.45 |
| CCGATTAACATCAAAAATTGCCCTGATGTTAATCGGGTCTTGATTCGCTTGACGCTGCTG | 1.25 | 1.84 | 1.78 | 1.5 | 2.99 |
| CCGATTAACATCAAATTCCCAGATGATGTTAATCGGGTCTTGATTCGCTTGACGCTGCTG | 2.43 | 3.57 | 3.87 | 3.52 | 2.42 |
| CCGATTAACATCAGGGGAGTATATGATGTTAATCGGGTCTTGATTCGCTTGACGCTGCTG | 4.78 | 3.81 | 4.7 | 2.18 | 3.95 |
| CCGATTAACATCAGGCATTTCCCTGATGTTAATCGGGTCTTGATTCGCTTGACGCTGCTG | 3 | 5.12 | 1.77 | 1.97 | 6.69 |
| CCGATTAACATCAAAAACTACCCTGATGTTAATCGGGTCTTGATTCGCTTGACGCTGCTG | 4.12 | 3.21 | 3.13 | 5.43 | 4.72 |
| CCGATTAACATCAAAAAACCCACTGATGTTAATCGGGTCTTGATTCGCTTGACGCTGCTG | 2.65 | 2.49 | 1.66 | 5.49 | 3.61 |
| CCGATTAACATCAGGGGGTCACCTGATGTTAATCGGGTCTTGATTCGCTTGACGCTGCTG | 3.61 | 2.23 | 1.96 | 6.03 | 4.39 |
| CCGATTAACATCAAAAAATGCCCTGATGTTAATCGGGTCTTGATTCGCTTGACGCTGCTG | 2.08 | 3.03 | 1 | 3.67 | 4.05 |
| CCGATTAACATCAAGTTTTCCCATGATGTTAATCGGGTCTTGATTCGCTTGACGCTGCTG | 2.53 | 3.86 | 4.78 | 1.42 | 2.83 |
| CCGATTAACATCACGGATTTCCCTGATGTTAATCGGGTCTTGATTCGCTTGACGCTGCTG | 3.73 | 5.2 | 3.28 | 5.3 | 5.69 |
| CCGATTAACATCAAACACTCCCCTGATGTTAATCGGGTCTTGATTCGCTTGACGCTGCTG | 4.43 | 3.84 | 3.52 | 1.65 | 4.61 |
| CCGATTAACATCAAGAATTCCCGTGATGTTAATCGGGTCTTGATTCGCTTGACGCTGCTG | 4.85 | 6.36 | 4.23 | 4.9 | 5.46 |
| CCGATTAACATCACTGGGATTTCTGATGTTAATCGGGTCTTGATTCGCTTGACGCTGCTG | 2.53 | 1.96 | 1.15 | 5.55 | 2.37 |
| CCGATTAACATCAGGCACCCCCCTGATGTTAATCGGGTCTTGATTCGCTTGACGCTGCTG | 5.14 | 3.21 | 2.79 | 5.16 | 4.88 |
| CCGATTAACATCAGGGGCAACCCTGATGTTAATCGGGTCTTGATTCGCTTGACGCTGCTG | 2.71 | 2.89 | 2.31 | 3.06 | 5.52 |
| CCGATTAACATCAGGCTTCCCCCTGATGTTAATCGGGTCTTGATTCGCTTGACGCTGCTG | 5.74 | 5.65 | 6.8 | 6.44 | 5.57 |
| CCGATTAACATCAATTGCCCCCCTGATGTTAATCGGGTCTTGATTCGCTTGACGCTGCTG | 4.5 | 2.81 | 5.24 | 3.87 | 4.63 |
| CCGATTAACATCAAAAATCACCCTGATGTTAATCGGGTCTTGATTCGCTTGACGCTGCTG | 2.67 | 2.98 | 2.5 | 7.81 | 3.84 |
| CCGATTAACATCAGGGGATGGGATGATGTTAATCGGGTCTTGATTCGCTTGACGCTGCTG | 3.51 | 3.51 | 2.16 | 1.4 | 2.91 |
| CCGATTAACATCAATAAATACCCTGATGTTAATCGGGTCTTGATTCGCTTGACGCTGCTG | 3.73 | 5.36 | 2.51 | 4.58 | 4.69 |
| CCGATTAACATCAATTCCCAAGGTGATGTTAATCGGGTCTTGATTCGCTTGACGCTGCTG | 1.3 | 1.9 | 2.02 | 1.17 | 1.55 |
